An excerpt weighted towards active compounds, which were near 5.2% of everything screened.
SKN-1 block: inhibitors of C. elegans SKN-1; C. elegans VP596 Pgst-4::GFP/RFP ratio, acrylamide-induced, 24 h; inhibition, % at 21.8 µM; hit rate 0.49% among 360,000; AID 624304;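 active = interference check ratio from 0.5 to 1.5 plus GFP to RFP signal ratio inhibition reaching or exceeding a fixed threshold, cut at about 30% in these data, passing the limit was not always enough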
SMARCA2 act: increases SMARCA2 function in MMTV reporter cells; activation, % at 9.1 µM; hit rate 1% among 370,000; MG213 cells, MMTV-luciferase reporter, dexamethasone, overnight; in the data active = activation above about 7.8%
NR3A LBD binder: NR3A (human) ligand-binding domain modulation; NR3A LBD differential scanning fluorimetry, Tm shift; 0% = protein alone, 100% = glycine-bound protein; Tm shift relative to glycine control, % at 25 µM; hit rate 2.5% among 340,000;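 active = melting temperature shift of at least 10% of the positive control shift, at one fixed dose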
NadD inh: blocks S. aureus nicotinate mononucleotide adenylyltransferase | purified NadD enzyme, colorimetric absorbance read-out | hit rate 0.78% among 360,000 | inhibition, % at 20 µM; in the data active = inhibition above about 26%
esBAF inh: SWI/SNF esBAF complex inhibition. mouse ES cells, Bmi1-luciferase knock-in reporter, 24 h; 100% = twice the neutral-well signal. reporter increase, % at 12.5 µM. hit rate 2% among 350,000. AID 602393; in the data active = activation above about 40%;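 note: a rise in the Bmi1 reporter signal indicates esBAF inhibition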
Vif inh: HIV Vif inhibition | HEK293T cells, Vif self-association by quenched fluorescence, imaging, 24 h | inhibition, % at 7.49 µM | hit rate 0.35% among 340,000; in the data active = inhibition above about 50%, passing the limit was not always enough
A number is an active result.

`COc1cccc(CN(C(=O)Cc2c[nH]c3ccccc23)C(C(=O)NC2CCCCC2)c2ccc(C)o2)c1` (stereo not given) gave SKN-1 block inactive, SMARCA2 act inactive, NR3A LBD binder 22.8, NadD inh inactive and Vif inh inactive.
Screening Cc1cccc(C(=O)NCC(=O)NCCCSc2ccccc2)c1 returned SKN-1 block inactive, SMARCA2 act inactive, NR3A LBD binder inactive, NadD inh inactive, esBAF inh inactive and Vif inh inactive.
Screening O=C(OCC(=O)c1ccc(Br)s1)c1ccc(O)cc1 returned SKN-1 block inactive, SMARCA2 act inactive, NR3A LBD binder inactive, NadD inh inactive, esBAF inh 76 and Vif inh inactive.
`Cc1ccc(S(=O)(=O)Nc2ccc3c(c2)CC(=O)N([C@H](C)CO)C[C@H](C)[C@@H](CN(C)S(=O)(=O)c2ccc(C)cc2)O3)cc1` gave esBAF inh inactive.
Screening Cc1cc(NS(=O)(=O)c2ccc(Nc3nc(-c4ccc(C)c(C)c4)cs3)cc2)no1 returned SKN-1 block inactive, SMARCA2 act inactive, NR3A LBD binder 16.1, NadD inh inactive and Vif inh inactive.
`Cc1nc(NC(=O)c2ccccc2)sc1-c1csc(NCc2ccco2)n1` gave SKN-1 block inactive, NR3A LBD binder inactive, NadD inh 47, esBAF inh inactive and Vif inh inactive.
For CC(=O)c1c(OCC(=O)O)ccc2c(C)cc(=O)oc12 the results were SKN-1 block inactive, SMARCA2 act inactive, NR3A LBD binder inactive, NadD inh inactive, esBAF inh inactive and Vif inh inactive.
Brc1ccc(-c2noc(CCc3ccccc3)n2)o1 was read as SKN-1 block inactive, SMARCA2 act inactive, NR3A LBD binder inactive, NadD inh inactive, esBAF inh 50 and Vif inh inactive.
Cc1ccc(OCc2nc(-c3cccs3)no2)c([N+](=O)[O-])c1 was read as SKN-1 block inactive, SMARCA2 act 7.9, NR3A LBD binder inactive, NadD inh inactive and Vif inh inactive.
Screening CN1C(=O)c2cc(NC(=O)Nc3ccccc3)ccc2OC[C@@H]2O[C@H](CC(=O)O)CC[C@H]21 returned esBAF inh inactive.
Cc1ccc(C(=O)Nc2cccc(O)c2)cc1S(=O)(=O)N1CCCCCC1 was read as SKN-1 block inactive, SMARCA2 act inactive, NR3A LBD binder inactive, NadD inh inactive, esBAF inh 57 and Vif inh inactive.
`C[C@H]1CN([C@@H](C)CO)C(=O)c2cc(NC(=O)Nc3ccccc3)ccc2O[C@H]1CN(C)Cc1ccncc1` gave esBAF inh inactive.
Screening COc1cc2c(cc1[N+](=O)[O-])-c1ccccc1C2 returned SKN-1 block inactive, SMARCA2 act inactive, NR3A LBD binder inactive, NadD inh inactive, esBAF inh 42 and Vif inh inactive.
Screening CNC[C@@H]1Oc2cc(C#Cc3ccccn3)ccc2S(=O)(=O)N([C@@H](C)CO)C[C@H]1C returned esBAF inh inactive.
Cc1cccnc1NC(=S)Nc1ccc(Br)cc1Cl was read as SKN-1 block inactive, SMARCA2 act inactive, NR3A LBD binder inactive, NadD inh inactive, esBAF inh 54.9 and Vif inh inactive.
Cc1cccc(NC(=O)C(=O)NCC2CCCN2S(=O)(=O)c2cccs2)c1 (stereo not given) was read as SKN-1 block inactive, SMARCA2 act inactive, NadD inh inactive and esBAF inh 42.
`COc1ccc(CN(C)C[C@H]2OCCCC[C@@H](C)Oc3ccc(NC(=O)NC(C)C)cc3C(=O)N([C@@H](C)CO)C[C@H]2C)cc1` gave esBAF inh inactive.
For C=CCn1nnnc1SCC(=O)Nc1ccc(C(=O)OC)cc1 the results were SKN-1 block inactive, SMARCA2 act inactive, NR3A LBD binder inactive, NadD inh inactive, esBAF inh inactive and Vif inh inactive.
`O=C(Nc1ccc(S(=O)(=O)N2CCOCC2)cc1)c1ccc(F)cc1` gave SKN-1 block inactive, SMARCA2 act inactive, NR3A LBD binder 38, NadD inh inactive, esBAF inh inactive and Vif inh inactive.
For CO[C@H]1CN(C)C(=O)c2cc(NC(C)=O)ccc2OC[C@@H](C)N(C(=O)C2CCCCC2)C[C@@H]1C the results were esBAF inh inactive.
Screening O=C(C[C@H]1C[C@@H]2c3cc(NC(=O)NC4CCCC4)ccc3O[C@@H]2[C@H](CO)O1)NCc1ccc(Cl)cc1 returned esBAF inh inactive.
O=C(CC(SCCO)c1ccc([N+](=O)[O-])cc1)c1ccco1 (stereo not given) was read as SKN-1 block inactive, SMARCA2 act inactive, NR3A LBD binder 40.0, NadD inh inactive, esBAF inh inactive and Vif inh inactive.
C[C@@H]1CCCCO[C@@H](CN(C)C(=O)NC2CCCCC2)[C@H](C)CN([C@H](C)CO)C(=O)c2cc(NC(=O)c3ccncc3)ccc2O1 was read as esBAF inh inactive.
Screening CCN(Cc1ccccc1)S(=O)(=O)c1ccc2oc(C(=O)O)c(C)c2c1 returned SKN-1 block inactive, SMARCA2 act inactive, NR3A LBD binder inactive, NadD inh inactive and esBAF inh inactive.
`O=C(C[C@H]1C[C@@H]2c3cc(NC(=O)Nc4ccccc4F)ccc3O[C@@H]2[C@@H](CO)O1)NCc1cc(F)ccc1F` gave esBAF inh inactive.
C[C@@H]1CCCCO[C@H](CN(C)Cc2ccccc2)[C@H](C)CN([C@H](C)CO)C(=O)c2cc(NS(C)(=O)=O)ccc2O1 was read as esBAF inh inactive.
For CCOC(=O)c1cnc2c(N=Nc3cccc(Cl)c3)c(N)nn2c1N the results were SMARCA2 act inactive.
`COc1ccc(Nc2ccc(Nc3ccc(OC)cc3)nn2)cc1` gave SKN-1 block inactive, SMARCA2 act inactive, NR3A LBD binder 26.9, NadD inh inactive, esBAF inh inactive and Vif inh inactive.
Screening CSc1ccccc1NC(=O)CSc1nnnn1-c1ccccc1SC returned SKN-1 block inactive, SMARCA2 act inactive, NR3A LBD binder inactive, NadD inh inactive, esBAF inh inactive and Vif inh inactive.
O=C(C[C@H]1C=C[C@@H](NC(=O)CN2CCOCC2)[C@@H](CO)O1)NC1CCC1 was read as esBAF inh inactive.
COc1ccc(NC(=O)c2cc(F)c(F)cc2Cl)cc1Cl was read as SKN-1 block inactive, SMARCA2 act inactive, NR3A LBD binder inactive, NadD inh inactive, esBAF inh 52 and Vif inh inactive.

Screening data from PubChem.
